Source: PubChem
The full list was thinned out, with hits kept by preference.
DT40 TDP1 CPT = growth inhibition of DT40 Tdp1-/-;hTDP1 cells with camptothecin (screen for TDP1 inhibitors); 12% of 420,000 active; chicken DT40 Tdp1-/-;hTDP1 cells + 20 nM CPT, ATP luminescence, 48 h; Potency, µM (top dose mostly 46.2 µM), inactives show at the highest dose activity change, negative = growth inhibition, actives largely listed as inhibitors; also: potency is read from the fitted curve at half-maximal effect; nearly all actives have a fitted effect of over 55% in size
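Chicken DT40 Tdp1-/- cells complemented with human TDP1, 400 cells/well, exposed to compounds plus 20 nM camptothecin for at least 48 h at 37 C; viability read as ATP content by CellTiter-Glo luminescence.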
ALOX12 inh = blocks human arachidonate 12S-lipoxygenase; purified 12hLO, xylenol orange hydroperoxide absorbance; Potency, µM (titrated, usually from 108 µM), for the others: at the top dose activity change, negative = inhibition, actives largely listed as inhibitors; P18054; 1.1% of 580,000 active; also: potency is read from the fitted curve at half-maximal effect
Target sequence (P18054 whole entry, looked up): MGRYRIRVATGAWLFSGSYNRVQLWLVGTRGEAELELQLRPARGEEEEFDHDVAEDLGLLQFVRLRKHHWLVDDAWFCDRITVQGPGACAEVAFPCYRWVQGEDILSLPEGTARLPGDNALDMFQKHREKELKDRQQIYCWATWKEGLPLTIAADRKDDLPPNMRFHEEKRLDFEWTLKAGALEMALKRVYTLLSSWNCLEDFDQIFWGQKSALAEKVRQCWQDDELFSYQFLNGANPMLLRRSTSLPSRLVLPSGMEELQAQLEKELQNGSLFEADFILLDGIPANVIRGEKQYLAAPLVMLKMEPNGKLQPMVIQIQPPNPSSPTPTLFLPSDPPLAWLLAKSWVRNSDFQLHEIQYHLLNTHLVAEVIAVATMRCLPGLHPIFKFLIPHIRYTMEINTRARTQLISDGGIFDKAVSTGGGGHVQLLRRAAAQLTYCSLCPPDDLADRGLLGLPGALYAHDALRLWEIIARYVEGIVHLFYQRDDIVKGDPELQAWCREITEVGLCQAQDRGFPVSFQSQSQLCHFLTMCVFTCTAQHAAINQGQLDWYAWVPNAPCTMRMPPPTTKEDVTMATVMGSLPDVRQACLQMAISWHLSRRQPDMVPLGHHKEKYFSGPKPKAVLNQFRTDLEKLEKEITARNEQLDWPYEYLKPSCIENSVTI
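Purified human 12hLO at 150 nM in 25 mM Hepes, 0.01% Triton X-100, pH 7.0, preincubated 15 min at room temperature with compound. Reaction started with 40 uM arachidonic acid, 30 min at room temperature. Hydroperoxide measured by Fe-xylenol orange, 573/405 nm absorbance ratio.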
HT1080 IDH1KD tx = toxicity to HT-1080 IDH1 knockdown cells (counter line); Potency, µM (titrated, usually from 46.1 µM), for inactives: at the highest dose activity, negative = toxicity, most hits filed as cytotoxic; HT-1080 IDH1 knockdown viability, ATP luminescence, 48 h; 2% of 360,000 active;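 also: potency is read from the fitted curve at half-maximal effect; 0% = DMSO wells and -100% = cell-free medium wells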
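Knockdown cells (IDH1KD HT-1080) received compounds 2 h after plating at 750 cells/well and were kept 48 h at 37 °C in 5% FBS RPMI. A CellTiter-Glo luminescence read gave % activity for curve fitting.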
TDP1 cell noCPT = qHTS for Inhibitors of human tyrosyl-DNA phosphodiesterase 1 (TDP1): qHTS in cells in absence of CPT; DT40 Tdp1-/- hTDP1 cells, no CPT, ATP luminescence, 48 h; Potency, µM (series often up to 46.2 µM), without a hit: at the highest dose activity change, negative = growth inhibition, usual class: inhibitors; 15% of 420,000 active; AID 686978, 2013; also: potency is read from the fitted curve at half-maximal effect; nearly all actives have a fitted effect of over 55% in size
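DT40 Tdp1-/-;hTDP1 cells, no CPT (DMSO vehicle only), 400 cells/well; compounds pin-transferred; ≥48 hr, 37 °C; CellTiter-Glo 30 min RT dark, luminescence read.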
HT1080-NT tox = kills 2HG-producing HT-1080-NT fibrosarcoma cells; HT-1080-NT fibrosarcoma viability, CellTiter-Glo ATP luminescence, 48 h; Potency, µM (titrated, usually from 46.1 µM), for inactives: at the highest dose activity, negative = less viability, usual class: cytotoxic; 1.6% of 360,000 active;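 also: NT is the 2HG producing partner of a matched IDH1 knockdown line; potency is read from the fitted curve at half-maximal effect; 0% = DMSO-treated cells and -100% = media-only wells without cells; nearly all actives have a fitted effect of over 55% in size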
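Read-out is CellTiter-Glo luminescence after 10 minutes at room temperature, following 48 hours' compound treatment of HT-1080-NT cells (750 cells/well, RPMI, 5% FBS, 37 degrees C).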
IL1B secr inh = inflammasome signaling inhibition, IL-1 beta readout. THP-1 LPS/ATP IL-1B secretion, AlphaLISA, 16 h; active compounds read low. activity change, % at 57.5 µM. AID 743279. 4.7% of 360,000 active; in the data active = activity change below about -50%; inconclusive = mostly about -30% to -49%
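THP-1 cells pretreated 1 hr with compounds (up to 57.5 uM final), then stimulated with LPS (250 ng/mL final) plus ATP (1.25 mM final); secreted IL-1B measured by AlphaLISA after 16 hr, decreased signal indicating inhibition.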
* = called active by the depositor; i = inactive; ? = inconclusive; nt = no result shown; [ ] = remark or other dose. Unless noted, calls follow the shape of the dose curve; as a rule, active = well fitted curve in the direction sought with a large enough effect; inconclusive = small, poorly fitted or top-dose-only effect, or another doubt; inactive = no such curve, though single readings can be large; an effect the other way counts as inactive or inconclusive. Unless noted, % is scaled to controls: 0 for no effect and ±100 for the full control effect.

SMILES	DT40 TDP1 CPT	ALOX12 inh	HT1080 IDH1KD tx	TDP1 cell noCPT	HT1080-NT tox	IL1B secr inh
O=C(c1cc(-c2cccs2)nc2ccccc12)N1CCN(c2ccccc2)CC1	?	-16%	?	?	-17%	-12
CCc1nc2c(cnn2-c2ccc(F)cc2)c(=O)n1-c1ccc(N2CCC(C)CC2)cc1	16µM*	-15%	4%	15µM*	5%	9
CN(C(=O)c1cc(F)ccc1Cl)C1CCc2nn(C)c(=O)n2CC1 (centres undefined)	nt	12%	nt	nt	nt	nt
CC(C)Oc1ccc(CNC(=O)c2ccc3c(c2)N(Cc2ccc(F)cc2)CCS3)cc1	10µM*	-21%	nt	7.3µM*	nt	nt
Cc1nc(-c2cccc(N3CC(C(=O)NCc4ccccc4C)CC3=O)c2)no1 (centres undefined)	nt	29%	nt	nt	nt	nt
CCCCC[C@@H]1C=C(C(=O)O)[C@H](c2ccc(Br)cc2)N1S(=O)(=O)c1ccc(C)cc1	10%	35µM*	-4%	3%	2%	16
O=S(=O)(Nc1cc(Cl)ccc1-n1cncn1)c1cc(Br)ccc1Br	26µM*	?	?	5.8µM*	?	-54*
COc1cc(OC)cc(C(=O)N2CCC3(CC2)N=C(c2ccc(C)cc2)NO3)c1	nt	0%	nt	nt	nt	nt
COc1ccccc1/C=C/C=N/n1c(-c2ccc(C)cc2)n[nH]c1=S	?	?	0%	?	3%	33
CCOC(=O)c1csc(NC(=O)CCS(=O)(=O)c2ccc(Cl)cc2)n1	?	3%	-6%	18µM*	-1%	-12
O=C(Nc1ccc(Oc2ccccc2)cc1)c1cccc(CN2CCCC2=O)c1	nt	1%	nt	nt	nt	nt
COc1ccc(Cc2nc3nccc(-c4cc(OC)c(OC)c(OC)c4)n3n2)cc1	nt	44%	nt	nt	nt	nt
CCc1cccc(CC)c1NC(=S)NCc1ccc2c(c1)OCO2	23µM*	?	-2%	18µM*	-2%	-10
N#Cc1cccc(C(=O)OCc2cc(-c3ccc(Cl)cc3)no2)c1	nt	4%	nt	nt	nt	nt
Cc1ccc(Cl)cc1N1CCN(C(=O)c2c(C)oc3ncnc(N4CCOCC4)c23)CC1	?	-10%	nt	?	nt	nt
Cc1nc(C)c(-c2csc(Nc3ccc(F)cc3)n2)s1	?	?	?	?	?	-23
Cc1ccccc1NC1=NC(=S)N(c2ccccc2)C12CCCCC2	18µM*	-5%	-28%	?	-24%	0
COc1ccccc1C(=O)Nc1ccccc1N1CCN(C(=O)c2ccc(Cl)cc2)CC1	15µM*	-7%	-38%	16µM*	-10%	-13
Cc1ccc(N/C(N)=N/c2nc3c(c(=O)[nH]2)CCCC3)c(C)c1	13µM*	20%	5%	12µM*	2%	-20
O=C(Nc1ccc(S(=O)(=O)NCc2ccco2)cc1)c1ccc2ccccc2n1	?	?	0%	21µM*	-4%	-11
O=C(N/N=C(\c1ccccc1)C1CCCCC1)c1ccc(Cl)cc1	nt	39%	nt	nt	nt	nt
O=C(NC1CCCCC1)c1cc(Nc2cccc(C(F)(F)F)c2)nc2ccccc12	21µM*	-15%	nt	?	nt	nt
Cc1ccc(S(=O)(=O)N2CCC(=O)N([C@H](COCc3ccc(Cl)cc3Cl)Cc3ccccc3)CC2)cc1	?	?	8%	23µM*	12%	7
O=C(N/N=C/c1cc(Cl)cc([N+](=O)[O-])c1O)NC12CC3CC(CC(C3)C1)C2	?	?	-14%	?	-20%	14
CC1CCC(NC(=O)c2ccc(CS(=O)(=O)c3ccc(Cl)cc3)o2)CC1 (centres undefined)	18µM*	-19%	nt	18µM*	nt	nt
SMILES	DT40 TDP1 CPT	ALOX12 inh	HT1080 IDH1KD tx	TDP1 cell noCPT	HT1080-NT tox	IL1B secr inh
CN(CC(=O)Nc1ccccc1C(F)(F)F)C(=O)Cc1ccc2c(c1)CCCC2	nt	5%	nt	nt	nt	nt
Cc1ccc2nc(COc3ccccc3NC(=O)c3ccccc3C)cc(=O)n2c1	-19%	-16%	nt	?	nt	nt
COc1c(C)cc(C(=O)C2CCCN(S(=O)(=O)N(C)C)C2)cc1C (centres undefined)	?	3%	-2%	13µM*	-16%	3
COc1cccc(C(=O)Nc2ccc3oc(-c4ccccc4)cc(=O)c3c2)c1	nt	32%	nt	nt	nt	nt
O=C(NCC1(c2ccccc2)CCC1)C12CC3CC(CC(C3)C1)C2	nt	-12%	nt	nt	nt	nt
CCC1CCCCN1C(=O)CSc1nc2ccccc2n1CCC#N (centres undefined)	nt	44%	nt	nt	nt	nt
O=C(CCN1C(=O)/C(=C/c2cccs2)SC1=S)N1CCCCC1	5.8µM*	-7%	?	7.3µM*	?	-104*
CCOC(=O)N1CCN(C(=O)CCN2C(=O)/C(=C\c3ccc(OC)c(OC)c3)SC2=S)CC1	-1%	0%	1%	-6%	-1%	-3
CC(C)(C)c1cc(CSc2nc3ccccc3s2)cc(C(C)(C)C)c1O	nt	0%	nt	nt	nt	nt
CN(C)S(=O)(=O)c1cccc(-c2nn(-c3ccccc3)cc2/C=C2\SC(=S)NC2=O)c1	?	?	10µM*	?	?	-5
CCOC(=O)C1CCCN(C(=O)c2ccc3nc(-c4ccccc4)c(-c4ccccc4)nc3c2)C1 (centres undefined)	?	9%	-2%	21µM*	6%	-9
CCOc1ccc(CNC(=O)c2cccc(NC(=O)C3=C(C)OCCS3)c2)cc1	?	0%	-6%	?	-3%	-5
CC(=O)c1ccc(OCC(=O)N(CCC2=CCCCC2)c2c(N)n(Cc3ccccc3)c(=O)[nH]c2=O)cc1	23µM*	-30%	-1%	?	0%	1
CCOC(=O)c1c(-c2ccc(C)cc2)csc1NC(=O)CCSc1nnc2ccccn12	23µM*	11%	-3%	23µM*	-4%	22
CC(C)NC(=O)CN1CCN(C(c2ccnc3ccccc23)c2nnnn2-c2ccc3c(c2)OCCO3)CC1 (centres undefined)	-30%	-4%	6%	-22%	15%	23
Cc1cc(C(C)(C)C)nc2[nH]n(-c3ccccc3)c(=O)c12	-8%	-7%	5%	-25%	2%	17
O=C(c1ccc(CS(=O)(=O)c2c(Cl)cccc2Cl)o1)N1CCN(c2ccccc2)CC1	?	-3%	nt	15µM*	nt	nt
CC(C)CCN1CCC(N2CCN(S(=O)(=O)c3ccc(CC(C)C)cc3)CC2)C1=O (centres undefined)	nt	31%	nt	nt	nt	nt
O=C1NC2(CCC3(CC2)OCCO3)NN1c1ccc(Cl)cc1	-3%	?	6.5µM*	?	?	1
C=CCNC(=O)NC(=O)CN(C)C(C)c1ccccc1OC (centres undefined)	nt	26%	nt	nt	nt	nt
O=C(Nc1ccc(C(=O)N2CCOCC2)cc1)c1cc(-c2cccnc2)nc2ccc(Cl)cc12	1.8µM*	-11%	-20%	2.1µM*	-7%	?
O=c1[nH]c2ccc(Cl)cc2c(-c2ccccc2)c1SC(=S)N1CCOCC1	?	0%	?	?	16µM*	?
CCOC(=O)C1=C(CS(=O)(=O)c2ccc(C)cc2)NC(=O)NC1c1cc(OC)c(OC)c(OC)c1 (centres undefined)	11%	-3%	-2%	-8%	-8%	15
